# Measured values from the supplement of paper PMC10338343.
# ± gives the standard deviation. Whole data set: some 8,200 sequences, median “pre-steady-state target cleavage rate” near 0.024, cut for the highest 2% near 1.3. Only a selection was taken, and the highest values are over-represented in it overall.
# Tested on: MIWI (PIWIL1) piRISC loaded with L1MC piRNA (30 nt)
# Assay: pre-steady-state target cleavage rate (min^-1); MIWI and MILI are mouse PIWI proteins and EfPiwi is from a freshwater sponge; tags in brackets are library labels; higher = faster piRNA-guided slicing of the target
# Conditions: guide: L1MC piRNA 5'p-UAACUAAAUACUAUGCAAGCUGUAGGUCCU
# Outline: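 Cleave-'n-Seq reactions paired 0.1 nM transcribed, DNA-blocked target RNA library with 1 nM active affinity-purified piRISC holding one synthetic guide, plus or minus 500 nM GTSF1 partner protein, in HEPES–potassium acetate buffer at 33 °C for 0–8 or 0–960 min. After sequencing of uncleaved targets and normalisation to depth and weakly complementary targets, the pre-steady-state cleavage rate was taken from a burst-and-steady-state fit. Three trials were pooled, and k3 was capped at 0.0001 min^-1.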
# [1] = auxiliary factor: 500 nM mouse GTSF1
# [2] = auxiliary factor: none (no GTSF1)
Sequence,pre-steady-state target cleavage rate [1],pre-steady-state target cleavage rate [2]
UGGACCUACAGCUUGCAUAGUAUGUAGUUA,0.332 ± 0.041,0.0171 ± 0.0041
UGGACCUAGCAGCUUGCAUAGUAUUUAGUUA,1.59 ± 0.13,0.0734 ± 0.014
UCCACCUCACAGCUUGCAUAGUAUUUAGUUA,1.06 ± 0.051,0.0701 ± 0.012
AGGACCUACAGGAAGCAUAGUAUUUUCAAA,0.132 ± 0.024,
UGGACCUACAGCAUGCUUAGUAUUUAGUUA,0.877 ± 0.056,0.0147 ± 0.0037
UCCUCCUCCAGCUUGCAUAGUAUUUAGUUA,1.12 ± 0.027,0.0546 ± 0.0092
UCCUCCUACAGCUUGCUUAGUAUAUAGUUA,0.617 ± 0.034,0.0104 ± 0.0032
UCCACCAUCAGCUUGCAUAGUAUUUAGUAA,0.68 ± 0.029,0.0248 ± 0.0047
AGGACCUACAGUUUGCAUAGUAUUUAGUUA,1.25 ± 0.073,0.0653 ± 0.0093
UCCUGGAACAGCUUGCUUUGUAUUUAGUUA,0.0971 ± 0.011,0.00848 ± 0.0027
UGGACCUACAGGUUGGAUAGUAUUUAGUUA,1.33 ± 0.091,0.0484 ± 0.0079
UGGACCUAUAGCUUGCAUAGUAUUUAGUUA,1.23 ± 0.054,0.0564 ± 0.011
AGGACCAACAGCUUGCAUAGUAUUUAGAAA,0.624 ± 0.071,0.033 ± 0.012
UCCUGGAUCAGCUUGCAUCGUAUUUAGUUA,0.327 ± 0.02,0.032 ± 0.0077
UCCUCCUACAGCUUGGAUAGUAUUUAGAUA,0.372 ± 0.039,0.00865 ± 0.0019
UGGACCUACAGCAUGCAUAGUAUUUAGUAA,0.977 ± 0.075,0.0303 ± 0.0065
UGGUGCUACAGCUUGCAUAGUAUUUAGUUA,0.988 ± 0.079,0.0764 ± 0.017
UCCACCUAGAGCUUGCAUAGUAUUUAGUUA,0.593 ± 0.06,0.0282 ± 0.0051
UGGUCCUACAGCUUGCAAAGUAUUUAGUUA,1.13 ± 0.04,0.0413 ± 0.0067
UCCUCCUACAGCUUGCAUAGUAAUUAGAUA,0.297 ± 0.047,0.00556 ± 0.0028
UCCUGGAUCAGCUAUGCAUAGUAUUUAGUUA,1.04 ± 0.073,0.0161 ± 0.0043

Sequence,pre-steady-state target cleavage rate [1],pre-steady-state target cleavage rate [2]
UCCUGCUCACAGCUUGCAUAGUAUUUAGUUA,1.37 ± 0.076,0.0748 ± 0.014
UCCUGGAUGAGCUUGCAUAGUAUUUAGUAUA,0.702 ± 0.054,0.0165 ± 0.0055
UCCUGGAUGAGCUUGCAUGGUAUUUAGUUA,0.743 ± 0.043,0.0817 ± 0.02
UGGACCUACAGCUGUGCAUAGUAUUUAGUUA,1.28 ± 0.11,0.0389 ± 0.0098
UCCACCUAGUGCUUGCAUAGUAUUUUCAAA,0.0568 ± 0.012,
UGGAGCUACAGCUUGCUUAGUAUUUAGUUA,1.33 ± 0.062,0.0391 ± 0.0074
UCCACCUACAGCUUGCAAUCUAUUUAGUUA,0.194 ± 0.018,
UGGACCUUCAGCUUGCUUAGUAUUUAGUUA,1.49 ± 0.09,0.0441 ± 0.011
ACGACCUACUGCUUGCAUAGUAUUUAGUUA,1.51 ± 0.054,0.0792 ± 0.013
UCCUGCAACAGGUUGCAUAGUAUUUAGUUA,1.11 ± 0.085,0.0208 ± 0.0052
UGGUCCUACAGCUUGCAUAGUAUUUAGUUA,1.16 ± 0.052,0.0862 ± 0.015
UCCUCCUACAGCUUGCAAAGUUUUUAGUUA,0.352 ± 0.029,0.0137 ± 0.0033
UCCACCUACAGCAUGCAUAGUAUUUAGUUA,0.977 ± 0.054,0.0309 ± 0.0079
UCCACCUAGUCCUUGCAUAGUAUUUAGUAA,0.142 ± 0.021,0.00921 ± 0.0015
ACGACGUACAGCUUGCAUAGUAUUUAGUUA,1.55 ± 0.071,0.077 ± 0.013
UCGACUACAGCUUGCAUAGUAUUUAGUUA,1.3 ± 0.049,0.0713 ± 0.012
UCGACCUACAGCUUGCAUAGUAUUUAGUA,0.778 ± 0.039,0.0159 ± 0.0051
AGGACCUACAGCAUUGCAUAGUAUUUAGUUA,1.28 ± 0.12,0.0689 ± 0.014
UGGACCUACAGCUUGCUUAGUAUUUAGUAA,1.03 ± 0.073,0.0335 ± 0.0097
UCGACCUCCAGCUUGCAUAGUAUUUAGUUA,1.17 ± 0.06,0.0635 ± 0.0099
UCGUCCUACACCUUGCAUAGUAUUUAGUUA,0.986 ± 0.045,0.0586 ± 0.0084

Sequence,pre-steady-state target cleavage rate [1],pre-steady-state target cleavage rate [2]
AGGUCCUUCAGCUUGCAUAGUAUUUAGUUA,1.42 ± 0.05,0.0947 ± 0.018
UGGACCUACAGCUUGCAUAGUAUUAUAGUUA,1.24 ± 0.062,0.052 ± 0.011
UCCUGCUACAGCUUGCAUAGUAUUUAGUUUA,1.17 ± 0.077,0.0574 ± 0.012
ACCUCCUACAGCUUGCAUAGUAUUUAGUAA,0.85 ± 0.046,0.0351 ± 0.0072
UCCUCCUACAGCUUCGAUAGUAUUUAGAAA,0.0755 ± 0.019,
AGGACCUACUGCUUGCAUAGUAUUUAGAUA,0.471 ± 0.048,0.0411 ± 0.0086
UCCUGGAUGUCCUUGCAUAGUAUUUAGUGUA,0.0232 ± 0.0073,0.00487 ± 0.0027
AGGACCUUCAGCUUGCAUAGUAUAUAGUUA,0.827 ± 0.057,0.0427 ± 0.009
UCCUGGAUCAGCUUGGAUAGUAUUUAGUUA,0.775 ± 0.064,0.0476 ± 0.0092
UCGACCUACUGCUUGCAUACUAUUUAGUUA,0.345 ± 0.014,0.0294 ± 0.0065
UCGUGGUACAGCUUGCAUAGUAUUUAGAAA,0.305 ± 0.029,0.00755 ± 0.0023
UCCACCUACUGCUUGCAUACUAUUUAGUUA,0.297 ± 0.026,0.0231 ± 0.0039
UCCUGGAUGAGCAUGGAUAGUAUUUAGUUA,0.475 ± 0.042,0.0081 ± 0.0031
AGGACCUACAGCUUGGUUAGUAUUUACAAA,0.0786 ± 0.021,
AGGACCUACAGCUAGGAUAGUAUUUAGUUA,1.09 ± 0.06,0.0102 ± 0.0018
UCCUGGAUGUGCUAGCAUAGUAUAUAGUUA,0.0106 ± 0.0042,
UCCUCCUCACAGCUUGCAUAGUAUUUAGUUA,1.49 ± 0.064,0.0662 ± 0.014
UCCUGGAUCAGCUUGCAUACUAAUUAGUUA,0.0563 ± 0.0091,0.00771 ± 0.0023
UCGACCUACAGCUUGCAUUAGUAUUUAGUUA,0.264 ± 0.082,
UCGACCUACAGCUUGCAAAGUAUUUAGUUA,1.47 ± 0.056,0.0377 ± 0.0085
